Consider 21 compounds from PubChem BioAssay (NCI).

Molecules are shown by their SMILES. About 79,000 compounds went through this panel and 15% of them were active in at least one assay; those are over-represented in the sample as a whole. Values without a mark were called inactive. Active and inactive are the calls of the source. Rule as the data show it: active = growth inhibition above about 70%; inactive = the rest.

Assay [1] is described as follows: NCI Yeast Anticancer Drug Screen. Data for the rad50 strain (AID 155).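 Also: 0% = growth of vehicle-only cultures of the same strain.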 Particulars: S. cerevisiae rad50 strain growth inhibition; at 50.0 µM; stronger effect = higher value. The method in brief:
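Readout: growth inhibition relative to vehicle-treated cultures. Compound exposure was carried out in a genetically defined yeast strain deficient in DNA damage repair.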

Assay [2] can be described thus: NCI Yeast Anticancer Drug Screen. Data for the mec2-1 strain (AID 157). The conditions noted are these: S. cerevisiae mec2-1 strain, at 50.0 µM, stronger effect = higher value. The method in brief:
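Test agents were screened against the mec2-1 yeast strain, with defined DNA repair or cell cycle alteration. Growth was scored as inhibition against vehicle-only controls.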

Assay [3] in a line: NCI Yeast Anticancer Drug Screen. Data for the sgs1 mgt1 strain (AID 161).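 Also: 0% = growth of cultures given vehicle only.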 The conditions noted are these: S. cerevisiae sgs1 mgt1 strain, at 50.0 µM, stronger effect = higher value. The method in brief: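 Inhibition of yeast growth, normalised to vehicle-treated controls, is reported for a strain bearing genetic alterations in DNA damage repair.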
A short description of assay [4]: NCI Yeast Anticancer Drug Screen. Data for the cln2 rad14 strain (AID 165).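 Also: 0% = growth equal to vehicle treated cultures.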 The conditions noted are these: S. cerevisiae cln2 rad14 strain, at 50.0 µM, stronger effect = higher value. The gist of the method:
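Growth of compound-exposed yeast (cln2 rad14 genotype) measured and expressed as inhibition relative to vehicle.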

The nature of assay [5]: NCI Yeast Anticancer Drug Screen. Data for the bub3 strain (AID 167). Particulars: S. cerevisiae bub3 mutant strain, at 50.0 µM, stronger effect = higher value. The method in brief: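 Readout: yeast growth inhibition, expressed relative to vehicle-only wells. The test organism is a mutant strain from a panel with lesions in DNA repair or checkpoint genes.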
A short description of assay [6]: NCI Yeast Anticancer Drug Screen. Data for the mlh1 rad18 strain (AID 175). The conditions noted are these: S. cerevisiae mlh1 rad18 strain growth inhibition; at 50.0 µM; stronger effect = higher value. The gist of the method: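 In this whole-cell yeast screen, a strain with altered DNA damage repair is challenged with compound, and its growth is measured against matched vehicle-treated controls.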

Regarding `O=C(NC1CCCCC1)C1C2CC3OC(=O)C1C3C2` (stereo unspecified), the growth inhibition is -10.8% in assay [1]; -19.2% in assay [2]; 37.1% in assay [3]; -27.6% in assay [4]; 20.5% in assay [5]; -10.1% in assay [6].
On to `NC(CCOCCP(=O)(O)CCOCCC(N)C(=O)O)C(=O)O` (stereo unspecified), for which the growth inhibition in assay [1] was -42%; in assay [2], -20.8%; in assay [3], -27.1%; in assay [4], -4.5%; in assay [5] it was -8.95%; in assay [6] it was -8.75%.
Take `CCN1C(=O)CS/C1=N/NC(=O)C(O)(c1ccccc1)C1C=CC=CC1` (stereo unspecified): the growth inhibition in assay [1] is -9.6%; in assay [2] it was -21.1%; in assay [3] it was 2.6%; in assay [4] it was 10.3%; in assay [5], 0.25%; in assay [6] it was 4.75%.
Take `CC(C)Oc1c(NCCO)c2cc(Cl)ccc2oc1=O`: the growth inhibition was -3.5% in assay [1]; 10.9% in assay [2]; 20.5% in assay [3]; -66.2% in assay [4]; -1.1% in assay [5]; -12.1% in assay [6].
As to `CCOC(=O)c1cc2c(C(=O)c3ccc([N+](=O)[O-])cc3)c(C(C)=O)ccc2[nH]1`, the growth inhibition in assay [1] is 3.15%; in assay [2], -0.45%; in assay [3], -1.2%; in assay [4] it was -3.55%; in assay [5], 19%; in assay [6] it was -45.6%.
On to `O=C(O)C1(C(=O)O)CCN(S(=O)(=O)c2ccccc2)CC1`, for which the growth inhibition was -4% in assay [1]; -10.9% in assay [2]; -39% in assay [3]; -5.2% in assay [4]; -9.85% in assay [5]; -7% in assay [6].
Consider `CC(C)/C(Cl)=N/OC(=O)Nc1ccc(Cl)c(Cl)c1`, for which the growth inhibition in assay [1] was 85.5% (active); in assay [2] it was 90.8% (active); in assay [3], 92.3% (active); in assay [4], 84.8% (active); in assay [5], 88.9% (active); in assay [6], 82.8% (active).
Take `CC(=O)Nc1ccc(/C=N/NC(=O)COCC(=O)N/N=C/c2ccc(NC(C)=O)cc2)cc1`: the growth inhibition in assay [1] is 7.8%; in assay [2] it was 11.1%; in assay [3], 0.15%; in assay [4], 86.3% (active); in assay [5] it was -3.2%; in assay [6], -9.65%.
Regarding `NC(CCCO)C(=O)O` (stereo unspecified), the growth inhibition in assay [1] is -21.1%; in assay [2], -6.7%; in assay [3], -24.1%; in assay [4], 8.6%; in assay [5], -26.6%; in assay [6], -26.1%.
Regarding `O=C(O)c1ccc(O)cc1`, the growth inhibition in assay [1] was 14.3%; in assay [2] it was 44.7%; in assay [3], -0.9%; in assay [4] it was 2.45%; in assay [5], 1.7%; in assay [6], 21.9%.
Take `NC1c2ccccc2CCc2ccccc21`: the growth inhibition in assay [1] is 13.6%; in assay [2], -13.7%; in assay [3], 17.6%; in assay [4], 3.55%; in assay [5], 6.8%; in assay [6], 6.8%.
`COc1cccc(CN(CCc2cccc(OC)c2OC)C(=O)CN2CCOCC2)c1O`: the growth inhibition is -3.8% in assay [1]; 9.35% in assay [2]; -0.05% in assay [3]; 8.8% in assay [4]; 4.9% in assay [5]; -23.1% in assay [6].
Take `CCN(CC)CCNC(=O)Cc1cc(O)c2c(c1O)C(=O)c1ccccc1C2=O`: the growth inhibition in assay [1] is 73% (active); in assay [2], 5%; in assay [3] it was 76.8% (active); in assay [4] it was 40.9%; in assay [5], 6.1%; in assay [6], 51.5%.
As for `CC1(CCl)Nc2ccccc2C(=O)N1c1ccc(Cl)cc1` (stereo unspecified), the growth inhibition in assay [1] is -2.45%; in assay [2], -13.9%; in assay [3], 8.95%; in assay [4], -2.05%; in assay [5] it was 20.9%; in assay [6], -0.5%.
`C/C(CC(=O)CCC(=O)Nc1cccc(C(F)(F)F)c1)=N\NC(=O)NN`: the growth inhibition in assay [1] was -25.8%; in assay [2], -16.8%; in assay [3], -26.4%; in assay [4], 1.95%; in assay [5], -13.9%; in assay [6], -15.8%.
As to `CC(=O)/C(=C\c1ccc(C(F)(F)F)cc1)C(=O)CCN(C)C`, the growth inhibition in assay [1] was 43.4%; in assay [2], 0.05%; in assay [3] it was 51.6%; in assay [4] it was 19.6%; in assay [5], 3.25%; in assay [6], 25.7%.
As to `CC(Nc1cccc(Cl)c1)S(=O)(=O)O` (stereo unspecified), the growth inhibition in assay [1] was 8.05%; in assay [2] it was 5.7%; in assay [3] it was -8%; in assay [4], 26.4%; in assay [5] it was 2%; in assay [6], -0.25%.
Turning to `O=C(OCC1CCCO1)c1ccccc1` (stereo unspecified), the growth inhibition in assay [1] is 8.4%; in assay [2] it was 13.2%; in assay [3], -15.3%; in assay [4] it was -18.4%; in assay [5], -8.75%; in assay [6], -11%.
Take `COc1nc(N)c([N+](=O)[O-])c(OC)n1`: the growth inhibition in assay [1] is -11.9%; in assay [2] it was -14.8%; in assay [3], -2.7%; in assay [4], -28.2%; in assay [5] it was -9.85%; in assay [6] it was -19.4%.
On to `O=C1C2C3C=CC(O3)C2C(=O)N1CCN1CCCCC1` (stereo unspecified), for which the growth inhibition in assay [1] was -0.75%; in assay [2] it was -4.8%; in assay [3] it was -0.65%; in assay [4] it was 6.5%; in assay [5] it was -2.15%; in assay [6], -6.05%.
On to `N/C(=N\OC(=O)NC(Cl)=C(Cl)Cl)c1ccc(Cl)cc1`, for which the growth inhibition is -18.9% in assay [1]; -34.4% in assay [2]; 7.4% in assay [3]; 16.7% in assay [4]; -13.9% in assay [5]; -7.95% in assay [6].
